Assay results from PubChem BioAssay AID540256 (National Center for Advancing Translational Sciences (NCATS), 2011).
The campaign covered roughly 300,000 compounds. About 3,700 (1.2%) were called active. Another 20% or so got no clear call; they are omitted. Many of the other results were omitted from the sample, so actives are more common in it than they were. Unmarked numbers belong to inactive results. The call rests on the fitted dose curve; tested in HEK293 cells.

Assay: qHTS for Inhibitors of binding or entry into cells for Lassa Virus; further: nearly all actives have a fitted effect of over 50% in size
Conditions: Lassa virus pseudotype entry inhibition, cell reporter; series mostly up to 37.9 µM; activity change, negative = inhibition: at the top concentration
On the % scale 0 is the no-effect control and ±100 the full control effect; potency means the concentration at half of the fitted maximal effect.

Structure (SMILES) | activity change, negative = inhibition | Potency
Cc1cccn2c(=O)c(/C=C3\SC(=S)N(CC(C)C)C3=O)c(NCCCOC(C)C)nc12 | 3.06% | 
O=C(c1ccccc1Oc1ccccc1)N1CCN(c2ccc(F)cc2)CC1 | -16.9% | 
COc1cc(C(=O)N2CCN(c3ccc(Nc4ccc(C)cc4)nn3)CC2)cc(OC)c1OC | -25.3% [at 46.1 µM] | 
CC(=O)Nc1cccc(NC(=O)c2c(-c3ccccc3)noc2C)c1 | -0.808% | 
Cc1noc(NS(=O)(=O)c2ccc(N/C=C/C(=O)c3ccccc3)cc2)c1C | 1.23% | 
Cc1c(CCO)c(=O)[nH]n1C(=O)c1c(F)cccc1F |  | 4.11 µM (active)
O=C(c1ccccc1)N1CCN(C(=O)c2cc3nc(-c4ccccc4)cc(C(F)(F)F)n3n2)CC1 |  | 11.2 µM (active)
CCCC(=O)Nc1ccc(C(=O)N/N=C/c2ccc[nH]2)cc1 |  | 10 µM (active)
Cc1cc(C)cc(NC(=O)NC2CCCCCCC2)c1 | -5.73% [at 46.1 µM] | 
Cc1ccc(CNC(=O)c2c(-c3ccccc3)noc2C)cc1 | 16.7% [at 46.1 µM] | 
COc1ccccc1NC(=O)Nc1nc(CC(=O)Nc2ccccc2F)cs1 | 3.87% | 
Cc1cc(C)c(NC(=O)CN2C(=O)c3cccnc3Oc3ccc(Cl)cc32)c(C)c1 | 20.7% [at 46.1 µM] | 
Nc1ncnc2c1cnn2C1CC(O)C(CO)O1 (stereo not given) | -5.6% [at 46.1 µM] | 
CC(=O)c1cc(C#N)c(N2CCCCC2)nc1C | 0.572% | 
O=S(=O)(O)c1cc2onnc2c2ccccc12 | 1.68% [at 46.1 µM] | 
O=C(/C=C/c1ccccc1)c1ccccc1O | -11.3% | 
N#C/C(=C\c1ccc(O)c(O)c1)C(=O)NCc1ccccc1 | 1.83% | 
CCN1CCN(C(=O)c2ccccc2N(C)S(=O)(=O)c2ccc(C)cc2)CC1 | -16.6% | 
CSc1ncccc1C(=O)NCC(c1ccco1)N1CCCCC1 (stereo not given) | 1.83% | 
CCOC(=O)CN1C(C(=O)c2ccccc2)=C(OC(=O)C(C)(C)C)c2ccccc2S1(=O)=O | 10.1% [at 46.1 µM] | 
Cc1nnc(SCC(=O)N2c3ccccc3C(C)(c3ccc(Cl)cc3)CC2(C)C)s1 (stereo not given) |  | 10 µM (active)
COc1ccc2oc(C(=O)N(CC(C)C)C3CCS(=O)(=O)C3)c(C)c2c1 (stereo not given) | -9.26% | 

Structure (SMILES) | activity change, negative = inhibition | Potency
CC(=O)Nc1ccc(NC(=O)COC(=O)C2CCC(C(C)(C)C)CC2)cc1 (stereo not given) | -19.8% | 
Cc1ccc(-n2c(SCC(=O)Nc3ncc(Cl)cc3Cl)nc3ccccc32)cc1 |  | 0.291 µM (active)
COc1ccc(-c2nc3sc(CCNC(=O)C(C)(C)C)c(C)n3n2)cc1 | 1.48% [at 46.1 µM] | 
CC(=O)c1ccc(OC(NC(=O)Cc2ccccc2)C(Cl)(Cl)Cl)cc1 (stereo not given) | -2.01% | 
CCn1c(SCC(=O)Nc2ccc(Br)cc2)nc2sc3c(c2c1=O)CCN(C)C3 | 13.2% [at 46.1 µM] | 
COc1ccc2nc(N3C(=O)C(O)=C(C(=O)c4ccco4)C3c3ccco3)sc2c1 (stereo not given) | 3.18% | 
Cc1cccc(N2CCN(c3ccc(C(=O)O)cc3NC(=O)c3ccccc3F)CC2C)c1 (stereo not given) | 13.8% [at 46.1 µM] | 
O=C(COc1ccccc1[N+](=O)[O-])N/N=C/c1ccc[nH]1 | 10.1% | 
Cc1cc(C)c2nc(N3CCCC3)c(C#N)cc2c1 | 11.1% | 
Brc1ccc(-c2csc(N/N=C/c3ccc4c(c3)OCO4)n2)cc1 | 7.35% | 
Cc1ccc(-c2noc(CCC(N)=O)n2)cc1 | 3.84% | 
CN(C)S(=O)(=O)c1cccc(NC(=O)Cc2ccsc2)c1 |  | 2.82 µM (active)
CCC1(C)Cc2c(sc3nc4n(c(=O)c23)CCCS4)CO1 (stereo not given) | 3.11% | 
C=C(C)COc1ccc(-c2n[nH]c(C)c2-c2ccccc2)c(O)c1 |  | 1.78 µM (active)
CC(C)(CNC(=O)Cc1ccc(Cl)cc1Cl)N1CCOCC1 | 12.5% [at 46.1 µM] | 
COc1ccc(/C=C2\CCCC3C2=NN(C(=O)c2scnc2C)C3c2ccc(OC)cc2)cc1 (stereo not given) |  | 1.03 µM (active)
O=C(Nc1ccccc1F)c1ccc2c(c1)OCO2 | -20.6% [at 46.1 µM] | 
COc1ccc(OCC(=O)NNC(=O)C2CCC2)cc1 | -10.5% | 
CC(Sc1nc2ccccc2c(=O)n1Cc1ccco1)C(=O)c1ccccc1 (stereo not given) |  | 4.11 µM (active)
CCOc1ccc(C(=O)CCC(=O)Nc2ccncc2)cc1 | -5.97% | 
COc1ccc(CCNS(=O)(=O)c2cc(-c3cc(C)no3)ccc2C)cc1OC | -8% [at 46.1 µM] | 
O=C(CSC(=S)N1CCOCC1)c1ccccc1 |  | 14.6 µM (active)

Structure (SMILES) | activity change, negative = inhibition | Potency
COc1ccc(/C=C2/CCCc3ccccc3C2=O)cc1 | -3.13% | 
CC(Sc1nncn1C)C(=O)NCCC1=CCCCC1 (stereo not given) | 16.2% [at 46.1 µM] | 
O=C(CCCCCCCC(=O)N1CCCCC1)N1CCCCC1 | -5.69% | 
NC(=O)C1(Nc2ccccc2Cl)CCCC1 | -22.7% | 
CN(C)c1nc(NN)nc(Nc2ccc(F)cc2)n1 | -28% | 
O=C(Nc1ccccc1C(=O)O)c1cc(S(=O)(=O)N2CCCCC2)cs1 | -14.1% | 
CCOC(=O)C1CCN(C(=O)COc2cccc3ccccc23)CC1 | 17.3% [at 46.1 µM] | 
COC(=O)c1ccccc1NC(=O)c1ccc(COc2ccccc2Cl)o1 | -10.5% [at 46.1 µM] | 
O=C(Nc1c(Br)cc2c(c1Br)Cc1ccccc1-2)C(F)(F)F | -2.97% [at 46.1 µM] | 
Cc1ccc(C(=O)Nc2ccc(NC(=O)c3cccs3)cc2)c(C)c1 | -6.7% | 
OC(CN=c1sc2ccccc2n1CC(O)COc1ccccc1)COc1ccccc1 (stereo not given) |  | 20.6 µM (active)
CC(=O)OCC(=O)C1(O)CCC2C3CC(C)C4=CC(=O)CCC4(C)C3C(O)CC21C (stereo not given) | -11.5% [at 46.1 µM] | 
Cc1cc(C)c2nc(NC(=O)c3ccc4c(c3)OCO4)sc2c1 | -1.22% | 
CCC(=O)N1CCN(c2ccccc2NC(=O)COc2cccc(C)c2C)CC1 | -25.8% | 
Cc1ccc2c(=O)cc(C(=O)Nc3sc4c(c3C(=O)NCc3cccnc3)CCCC4)oc2c1 | -15.3% [at 46.1 µM] | 
O=c1[nH]c(CCl)nc2cc(-c3ccc(Cl)cc3)sc12 |  | 10 µM (active)
CCc1ccc(C(=O)C(C)OC(=O)CN2C(=O)NC3(CCCC3)C2=O)cc1 (stereo not given) | 12% | 
S=C(NCc1ccc(Cl)cc1)NC1CCCCC1 | -10.7% | 
S=C(Nc1cccc(Br)c1)N1CCn2cccc2C1c1cccnc1 (stereo not given) |  | 7.94 µM (active)
O=C(/C=C/c1ccccc1)N1CCN(Cc2cc(=O)n3nc(-c4ccccc4F)sc3n2)CC1 | 0.658% [at 46.1 µM] | 
O=C(NC1CC1)c1ccc(-c2ccccc2)cc1 | 17.2% | 
